High-throughput results (PubChem BioAssay)
A selection: hits, their analogues and other compounds. The true share with any hit is near 31%.
CYP2C9 act = increases human cytochrome P450 2C9 activity; recombinant CYP2C9, luciferin-H conversion, luminescence; active compounds read high; factor 1 = untreated enzyme, 0 = blocked; activation factor at 5 µM; 96,000 tested, 1.4% active; AID 1024;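 active = activation factor of 2 or more for CYP2C9 at a 5 µM dose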;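 also: 0 = sulfaphenazole-blocked wells and 1 = vehicle-only wells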
CYP2C19 inhib = blocks human cytochrome P450 2C19; P33261; CYP2C19 Supersomes, luciferin-H EGE luminescence, 30 min; inhibition, % at 5 µM; 96,000 tested, 21% active; AID 778;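 active = CYP2C19 inhibition above a set limit at 5 µM in the primary screen, cut at about 50% in these data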;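 also: plate controls were negative control wells for no effect and 2.5 mM tranylcypromine positive control for full effect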
CYP2C19 activ = increases human CYP2C19 enzyme activity | recombinant CYP2C19, luciferin-H EGE luminescence; active compounds read high; 0 = fully inhibited enzyme, 1 = untreated enzyme | activation factor at 5 µM | 96,000 tested, under 10 active | P33261;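 active = activation factor of at least 2 at 5 µM in the primary screen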;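 also: 0 = wells with 2.5 mM tranylcypromine and 1 = vehicle-only wells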
PLAP act = human PLAP activation; P05187; purified PLAP enzyme, luminescent substrate read-out; active compounds read high; activation fold at 20 µM; 96,000 tested, 1.2% active; AID 696; in the data active = activation fold above about 2
Target sequence (P05187 whole entry, looked up): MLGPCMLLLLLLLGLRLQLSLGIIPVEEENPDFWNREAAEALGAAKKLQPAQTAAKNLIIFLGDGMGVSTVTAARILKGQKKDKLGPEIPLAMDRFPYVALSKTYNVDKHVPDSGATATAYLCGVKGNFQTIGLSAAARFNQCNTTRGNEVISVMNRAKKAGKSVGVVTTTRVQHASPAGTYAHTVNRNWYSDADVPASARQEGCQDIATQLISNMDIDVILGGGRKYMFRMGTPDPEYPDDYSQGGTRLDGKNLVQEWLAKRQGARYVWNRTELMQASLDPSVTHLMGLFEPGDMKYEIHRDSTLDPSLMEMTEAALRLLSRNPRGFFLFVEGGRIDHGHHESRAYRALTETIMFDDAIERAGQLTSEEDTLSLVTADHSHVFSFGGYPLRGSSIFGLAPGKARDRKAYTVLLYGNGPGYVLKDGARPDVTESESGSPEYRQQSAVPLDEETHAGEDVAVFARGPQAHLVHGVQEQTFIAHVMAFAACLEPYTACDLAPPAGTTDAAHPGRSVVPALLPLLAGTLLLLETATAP
CYP2C9 inh = blocks human cytochrome P450 2C9; 96,000 tested, 20% active; inhibition, % at 5 µM; CYP2C9 Supersomes, luciferin-H conversion, luminescence; P11712;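 active = blocking of liver enzyme CYP2C9 beyond about 50% at 5 µM, limit read from the data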
An asterisk follows results filed as active.

How did Cc1[nH]ccc(=O)c1OCc1c(Cl)cccc1Cl do in these assays?
CYP2C9 act: 0.8; CYP2C19 inhib: 12.1; CYP2C19 activ: 0.9; PLAP act: 0.9; CYP2C9 inh: 18.2

Results for CC(=O)Nc1cccc(NC(=O)CSc2ncc(-c3ccc(Cl)cc3)n2Cc2ccco2)c1 ?
CYP2C9 act: 0.6; CYP2C19 inhib: 48.2; CYP2C19 activ: 0.5; PLAP act: 1.8; CYP2C9 inh: 41.6

What do the screens show for `Brc1ccc(Oc2nnnn2-c2ccccc2)cc1`?
CYP2C9 act: 0.2; CYP2C19 inhib: 100.3*; CYP2C19 activ: 0; PLAP act: 0.7; CYP2C9 inh: 81.0*

Results for CC1CCCCN1CCNC(=O)C1CCN(S(=O)(=O)c2cccc3cccnc23)CC1 (stereo unspecified) ?
CYP2C9 act: 0.9; CYP2C19 inhib: 17.0; CYP2C19 activ: 0.8; PLAP act: 1.4; CYP2C9 inh: 8.5

What do the screens show for `Cc1cc(C)n(Cc2ccc(Cl)cc2Cl)c(=O)c1S(=O)(=O)c1ccccc1`?
CYP2C9 act: 0.1; CYP2C19 inhib: 44.2; CYP2C19 activ: 0.6; PLAP act: 1; CYP2C9 inh: 91.5*

How did CCN(CCO)C(=O)C12CCC(C)(C(=O)C1)C2(C)C (stereo unspecified) do in these assays?
CYP2C9 act: 1.2; CYP2C19 inhib: -9.7; CYP2C19 activ: 1.1; PLAP act: 0.9; CYP2C9 inh: -21.9

Results for Cc1ccc2c(c1)NC(=O)C(CC(=O)NCCN(CC(C)C)CC(C)C)O2 (stereo unspecified) ?
CYP2C9 act: 0.5; CYP2C19 inhib: 4.5; CYP2C19 activ: 1; PLAP act: 1.2; CYP2C9 inh: 51.3*

What do the screens show for `CC(C)N(Cc1nc(-c2ccccc2)no1)C(=O)CSc1ccccc1`?
CYP2C9 act: 0.2; CYP2C19 inhib: 91.6*; CYP2C19 activ: 0.1; PLAP act: 1.5; CYP2C9 inh: 79.2*

Results for CN(C)/C=C(\C#N)C(=O)Nc1ccc(F)cc1 ?
CYP2C9 act: 1.1; CYP2C19 inhib: 2.1; CYP2C19 activ: 1; PLAP act: 0.9; CYP2C9 inh: -7.4

How did CCCCOc1ccc(-c2nc(=S)[nH][nH]2)cc1 do in these assays?
CYP2C9 act: 0.8; CYP2C19 inhib: 3.0; CYP2C19 activ: 1; PLAP act: 1.6; CYP2C9 inh: 16.4

How did N#CCSc1nnc(COc2cccc3ccccc23)n1-c1cccc(Cl)c1 do in these assays?
CYP2C9 act: 1.1; CYP2C19 inhib: -5.1; CYP2C19 activ: 1.1; PLAP act: 1; CYP2C9 inh: -13.6

What do the screens show for `O=C(CSc1nnc(-c2ccncc2)n1-c1ccc(Cl)cc1)N1CCOCC1`?
CYP2C9 act: 0.2; CYP2C19 inhib: 98.2*; CYP2C19 activ: 0; PLAP act: 1; CYP2C9 inh: 77.3*

What do the screens show for `O=C(c1ccccc1)c1nc2ccccc2n(CCCn2c(=O)c(C(=O)c3ccccc3)nc3ccccc32)c1=O`?
CYP2C9 act: 0; CYP2C19 inhib: 73.7*; CYP2C19 activ: 0.3; PLAP act: 1; CYP2C9 inh: 96.8*

Results for CC(=O)c1cccc(NC(=O)NC(C)c2ccncc2)c1 (stereo unspecified) ?
CYP2C9 act: 0.1; CYP2C19 inhib: 85.0*; CYP2C19 activ: 0.2; PLAP act: 2.2*; CYP2C9 inh: 93.8*

Results for CCc1ccc(C(=O)CSC2=C(C#N)C(c3ccco3)C(C(C)=O)=C(C)N2)cc1 (stereo unspecified) ?
CYP2C9 act: 0.2; CYP2C19 inhib: 47.8; CYP2C19 activ: 0.5; PLAP act: 1.2; CYP2C9 inh: 75.8*

Results for O=C(OCc1cc(=O)n2c(n1)sc1ccccc12)c1ccc2c(=O)n3c(nc2c1)CCC3 ?
CYP2C9 act: 0.2; CYP2C19 inhib: 29.3; CYP2C19 activ: 0.7; PLAP act: 1.4; CYP2C9 inh: 75.9*

Results for CC(=O)C1=C(C)NC(SCC(N)=O)=C(C#N)C1c1sccc1C (stereo unspecified) ?
CYP2C9 act: 0.8; CYP2C19 inhib: 16.9; CYP2C19 activ: 0.8; PLAP act: 1.1; CYP2C9 inh: 19.0

What do the screens show for `O=C(c1ccco1)c1cn(CC(=O)N2CCCc3ccccc32)c2ccccc12`?
CYP2C9 act: 0; CYP2C19 inhib: 98.1*; CYP2C19 activ: 0; PLAP act: 1.6; CYP2C9 inh: 100.0*

How did Cc1ccc(N(CC(=O)N2CCn3c2nc2ccccc23)S(=O)(=O)c2c(C)n[nH]c2C)cc1 do in these assays?
CYP2C9 act: 0.4; CYP2C19 inhib: 24.7; CYP2C19 activ: 0.8; PLAP act: 0.9; CYP2C9 inh: 63.8*

Results for CCOC(=O)c1ccc2c(c1)nc(SCc1cn3ccsc3n1)n2CC ?
CYP2C9 act: 0.5; CYP2C19 inhib: 27.9; CYP2C19 activ: 0.7; PLAP act: 1.3; CYP2C9 inh: 52.4*

What do the screens show for `CCOC(=O)N1CCC(N2CC34C=CC(O3)C(C(=O)Nc3ccc(F)cc3)C4C2=O)CC1` (stereo unspecified)?
CYP2C9 act: 1; CYP2C19 inhib: -9.2; CYP2C19 activ: 1.1; PLAP act: 1.3; CYP2C9 inh: 4.3

How did Oc1ccc(-c2n[nH]c(=S)n2Cc2ccco2)cc1 do in these assays?
CYP2C9 act: 0.3; CYP2C19 inhib: 31.1; CYP2C19 activ: 0.7; PLAP act: 0.9; CYP2C9 inh: 67.9*

How did O=C(CN1C(=O)c2ccccc2C1=O)N1CCN(c2nnc(-c3ccccc3)c3ccccc23)CC1 do in these assays?
CYP2C9 act: 1; CYP2C19 inhib: -14.3; CYP2C19 activ: 1.1; PLAP act: 0.8; CYP2C9 inh: -4.4

How did CCCc1nc2oc3c(NCC4CCCO4)ncnc3c2c2c1COC(C)(C)C2 (stereo unspecified) do in these assays?
CYP2C9 act: 0.5; CYP2C19 inhib: 37.6; CYP2C19 activ: 0.6; PLAP act: 1.4; CYP2C9 inh: 51.9*

How did COc1ccccc1NC(=O)C(=O)NCC1COc2ccccc2O1 (stereo unspecified) do in these assays?
CYP2C9 act: 1.5; CYP2C19 inhib: 32.5; CYP2C19 activ: 0.7; PLAP act: 0.9; CYP2C9 inh: -45.7

What do the screens show for `COC(=O)c1cc(Br)c(=O)n(CCc2ccc(O)cc2)c1`?
CYP2C9 act: 0.9; CYP2C19 inhib: 51.5*; CYP2C19 activ: 0.5; PLAP act: 0.9; CYP2C9 inh: 9.8

How did CCc1cccc(OCCOCCN2CCCC2)c1 do in these assays?
CYP2C9 act: 0.9; CYP2C19 inhib: 9.2; CYP2C19 activ: 0.9; PLAP act: 0.8; CYP2C9 inh: 12.1

Results for O=[N+]([O-])c1ccc([C@H](O)[C@H](CO)N=Cc2ccccc2O)cc1 ?
CYP2C9 act: 0.8; CYP2C19 inhib: -20.4; CYP2C19 activ: 1.2; PLAP act: 1.1; CYP2C9 inh: 17.5

What do the screens show for `C/C(N)=C(/C#N)C(=O)COC(=O)CC1CCCC1`?
CYP2C9 act: 0.6; CYP2C19 inhib: 88.5*; CYP2C19 activ: 0.1; PLAP act: 1; CYP2C9 inh: 41.2

Results for Cn1c(=O)c2c(nc(SCC(=O)NC34CC5CC(CC(C5)C3)C4)n2C)n(C)c1=O ?
CYP2C9 act: 1; CYP2C19 inhib: 19.6; CYP2C19 activ: 0.8; PLAP act: 1.5; CYP2C9 inh: -0.8

How did CC(C(=O)O)N1C(=O)CSc2ncccc21 (stereo unspecified) do in these assays?
CYP2C9 act: 1; CYP2C19 inhib: -4.1; CYP2C19 activ: 1; PLAP act: 1; CYP2C9 inh: -2.8
